Measurements reported in the supplement of paper PMC4466140.

Assays:
Test in all cases: SPOT peptide array binding signal intensity (averaged, normalized) (arbitrary units (background-subtracted, floor 0; scale differs between SH3 domains)); higher = stronger binding of the SH3 domain to the peptide
ScBbc1 = target: ScBbc1
Summary of the method: (§1)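 Cellulose membranes carried synthetic 15-mer peptides with cysteines swapped for serines. These were incubated overnight at 4°C with 10 μg/ml of GST-fused SH3 domains from four yeast species in TBS-based blocking buffer. Binding signal, detected with anti-GST antibody and quantified in Genespotter, is the normalized, background-subtracted spot intensity averaged over replicates, in arbitrary units specific to each domain.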

ScBem1-D1 = target: ScBem1-D1
Summary of the method: as §1

ScBzz1-D1 = target: ScBzz1-D1
Summary of the method: as §1

ScBzz1-D2 = target: ScBzz1-D2
Summary of the method: as §1

ScCyk3 = target: ScCyk3
Summary of the method: as §1

ScFus1 = target: ScFus1
Summary of the method: as §1

ScHof1 = target: ScHof1
Summary of the method: as §1

ScHse1 = target: ScHse1
Summary of the method: as §1

ScLsb1 = target: ScLsb1
Summary of the method: as §1

ScLsb2 = target: ScLsb2
Summary of the method: as §1

ScLsb3 = target: ScLsb3
Summary of the method: as §1

ScLsb4 = target: ScLsb4
Summary of the method: as §1

ScMyo3 = target: ScMyo3
Summary of the method: as §1

ScMyo5 = target: ScMyo5
Summary of the method: as §1

ScNbp2 = target: ScNbp2
Summary of the method: as §1

ScPex13 = target: ScPex13
Summary of the method: as §1

ScRvs167 = target: ScRvs167
Summary of the method: as §1

ScSho1 = target: ScSho1
Summary of the method: as §1

ScSla1-D1-D2 = target: ScSla1-D1-D2
Summary of the method: as §1

ScSla1-D3 = target: ScSla1-D3
Summary of the method: as §1

SpAbp1-D1 = target: SpAbp1-D1
Summary of the method: as §1

SpBbc1 = target: SpBbc1
Summary of the method: as §1

SpBzz1-D1 = target: SpBzz1-D1
Summary of the method: as §1

SpBzz1-D2 = target: SpBzz1-D2
Summary of the method: as §1

SpCyk3 = target: SpCyk3
Summary of the method: as §1

SpHof1 = target: SpHof1
Summary of the method: as §1

SpHof1-2 = target: SpHof1-2
Summary of the method: as §1

SpHof1-3 = target: SpHof1-3
Summary of the method: as §1

SpHse1 = target: SpHse1
Summary of the method: as §1

SpLsb1 = target: SpLsb1
Summary of the method: as §1

SpLsb4 = target: SpLsb4
Summary of the method: as §1

SpMyo1 = target: SpMyo1
Summary of the method: as §1

SpNbp2 = target: SpNbp2
Summary of the method: as §1

SpPex13 = target: SpPex13
Summary of the method: as §1

SpRvs167 = target: SpRvs167
Summary of the method: as §1

SpSla1-D1-D2 = target: SpSla1-D1-D2
Summary of the method: as §1

SpSla1-D3 = target: SpSla1-D3
Summary of the method: as §1

B1: unnamed (peptide)
chain: DGNEEKPLLPTRPNK
SPOT peptide array binding signal intensity (ScBbc1): 306
SPOT peptide array binding signal intensity (ScBem1-D1): 6.5
SPOT peptide array binding signal intensity (ScBzz1-D1): 34.2
SPOT peptide array binding signal intensity (ScBzz1-D2): ≤ 0
SPOT peptide array binding signal intensity (ScCyk3): ≤ 0
SPOT peptide array binding signal intensity (ScFus1): ≤ 0
SPOT peptide array binding signal intensity (ScHof1): 41.6
SPOT peptide array binding signal intensity (ScHse1): 15
SPOT peptide array binding signal intensity (ScLsb1): 209
SPOT peptide array binding signal intensity (ScLsb2): 10
SPOT peptide array binding signal intensity (ScLsb3): 7260
SPOT peptide array binding signal intensity (ScLsb4): 4200
SPOT peptide array binding signal intensity (ScMyo3): 0.5
SPOT peptide array binding signal intensity (ScMyo5): 8.12
SPOT peptide array binding signal intensity (ScNbp2): ≤ 0
SPOT peptide array binding signal intensity (ScPex13): 855
SPOT peptide array binding signal intensity (ScRvs167): 871
SPOT peptide array binding signal intensity (ScSho1): ≤ 0
SPOT peptide array binding signal intensity (ScSla1-D1-D2): ≤ 0
SPOT peptide array binding signal intensity (ScSla1-D3): ≤ 0
SPOT peptide array binding signal intensity (SpAbp1-D1): ≤ 0
SPOT peptide array binding signal intensity (SpBbc1): 0.5
SPOT peptide array binding signal intensity (SpBzz1-D1): ≤ 0
SPOT peptide array binding signal intensity (SpBzz1-D2): ≤ 0
SPOT peptide array binding signal intensity (SpCyk3): ≤ 0
SPOT peptide array binding signal intensity (SpHof1): 0.25
SPOT peptide array binding signal intensity (SpHof1-2): 0.875
SPOT peptide array binding signal intensity (SpHof1-3): 1.88
SPOT peptide array binding signal intensity (SpHse1): ≤ 0
SPOT peptide array binding signal intensity (SpLsb1): 1100
SPOT peptide array binding signal intensity (SpLsb4): 3290
SPOT peptide array binding signal intensity (SpMyo1): ≤ 0
SPOT peptide array binding signal intensity (SpNbp2): ≤ 0
SPOT peptide array binding signal intensity (SpPex13): ≤ 0
SPOT peptide array binding signal intensity (SpRvs167): 467
SPOT peptide array binding signal intensity (SpSla1-D1-D2): ≤ 0
SPOT peptide array binding signal intensity (SpSla1-D3): ≤ 0
